# The sample as a whole holds a higher share of hits than the screen did.
# ERK EGF inh: qHTS Assay for Inhibitors of the ERK Signaling Pathway using a Homogeneous Screening Assay; Stimulation with EGF; HEK293-V1b, EGF-stimulated phospho-ERK AlphaScreen; Potency, µM (top dose mostly 11.5 µM), for inactives: at the highest dose activity change, negative = inhibition, hits mostly inhibitors; 0.41% of 130,000 active; AID 1454, 2008; active means well fitted inhibition curve with a large enough effect;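 further: plate controls were stimulated vehicle wells for no effect and unstimulated vehicle basal for full effect; nearly all actives have a fitted effect of over 55% in size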
#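 Compounds are titrated over HEK293-V1b cells kept overnight in 1% FBS. After 30 min at 37C, EGF (25 nM final) triggers ERK phosphorylation for 5 min, measured by AlphaScreen in lysates.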
# Starred values were filed as active, the others as inactive; [ ] = another dose, or the depositor's remark. Potency means the concentration at half of the fitted maximal effect.
SMILES,ERK EGF inh
COc1ccc(-c2csc(NC(=O)c3ccc(S(C)(=O)=O)cc3)n2)cc1,-10%
CC(C)OC(=O)[C@@H]1CC[C@H](C)[C@@H](CCC[C@@H]2C[C@@H](O)C[C@H](CC#N)O2)O1,-7%
CS(=O)(=O)N1CCC[C@@]2(CCN(C(=O)Nc3cccc(C#N)c3)C2)C1,0%
CCN1/C(=C2\C(=O)N(c3ccccc3)N=C2C)C=Cc2cc(C)ccc21,-14%
N#CCCn1c(=O)c(CCc2ccccc2)nc2cnc(N3CCOCC3)nc21,-20%
CCN(Cc1ccccc1)c1ccc(N=Nc2nn(C)c(C)c2[N+](=O)[O-])cc1,20µM*
COC(=O)c1nnc(C(=O)NCc2ccccc2)c2[nH]c3ccccc3c12,-1%
CN1/C(=C\C(=O)CSc2nncn2C)C(C)(C)c2ccccc21,2%
Cc1csc(SCc2nc3scc(-c4ccccc4)c3c(=O)[nH]2)n1,-3%
O=C(Nc1ccc(CN2CCOCC2)cc1)c1ccc(-c2ccc(Cl)cc2Cl)o1,25µM*
CCSC1=NSC2=NC(=O)/C(=C\c3coc4ccccc4c3=O)C(=N)N12,32µM*
COC(=O)[C@@H]1C[C@@H]2CC[C@@H](O)C[C@@H]2N1CC1CCCCC1,14%
COc1ccc2c(=O)cc(-c3ccc(O)cc3)oc2c1,-8%
O=C(NNc1nc2cc3c(cc2s1)OCO3)c1cccc(F)c1,18µM*
COc1ccc(C(=O)N2CCC3(CC2)CCN(c2ccccc2)CC3)cc1,3%
Cc1nc(N2CCOCC2)c2nc(-c3ccccc3)n(CCCN3CCOCC3)c2n1,6%
Cn1cccc1C(=O)N1CCC2(CCN(Cc3ccncc3)CC2)CC1,2%
CC(C)CN1CC[C@@]2(CCCN(C(=O)c3cc(C(F)(F)F)cc(C(F)(F)F)c3)C2)C1,-4%
COc1c(C2=CC(=O)N(C)C2=O)c2c(n1C)C(=O)c1ccccc1C2=O,-5%
COc1cc(C(=O)NS(=O)(=O)c2ccccc2C)ccc1Cc1cn(C)c2ccc(NC(=O)OC3CCCC3)cc12,28µM*
CC(C)CC(=O)/C(=C\c1ccc(Cl)cc1Cl)n1cncn1,28µM*
CCN(CC)CCCn1c(-c2ccccc2)nc2c(NCCOC)nc(C)nc21,6%
O=C(N/N=C/c1ccc([N+](=O)[O-])o1)C(O)c1ccccc1 (centres undefined),1%[57.5 µM]
COc1ccc(-c2cn[nH]c2-c2ccc(OCc3ccccc3F)cc2O)cc1OC,32µM*
Cc1cc(C)nc(Sc2ncnc3sc4c(c23)CCC4)n1,3%
SMILES,ERK EGF inh
CCCn1c(-c2ccc(F)cc2)nc2c(NCC(C)(C)CN(C)C)nc(C)nc21,-4%
O=C(NC(c1ccccc1)c1ccccn1)c1cccc([N+](=O)[O-])c1 (centres undefined),11%
C[C@H]1OC(=O)CC[C@@H]2[C@]1(C)CCC1[C@@]2(C)CC[C@@]2(C)C3CC(C)(C)CC[C@]3(CO)CC[C@]12C (some centres undefined),-5%
O=c1cc(CO)occ1O,-8%
CCN(CC)CCCC(C)Nc1c2ccc(Cl)cc2nc2ccc(OC)cc12 (centres undefined),3%
CCCC[C@@H]1C[C@H]1C(NC(=O)c1ccco1)c1ccc(Cl)cc1 (some centres undefined),0%
O=S(=O)(CCC(F)=C(F)F)c1nnnn1C1CCCCC1,-9%
CCc1c(C)sc(NC(=S)N2CCN(S(C)(=O)=O)CC2)c1C(=O)OC,28µM*
O=C(CCCCl)NC(=S)Nc1ccc(CN2CCOCC2)cc1,7%[57.5 µM]
COCOc1c2c(c(OCOC)c3c(OCOC)cccc13)/C(=N/N[S+](=O)([O-])c1ccc(C)cc1)C1=C2CCCC1,1%
CC[C@H](C)[C@@H](NC(=O)O[C@@H]1Cc2cc(OC)ccc2O[C@H]1c1cccc(OC)c1)C(=O)OC,4%
COc1ccc2c(c1OC)C(Cc1ccccc1)N1CCc3cc4c(cc3C1=C2)OCO4 (centres undefined),-7%
COC(=O)C/C=C/[C@@H](C)[C@H](NC(=O)OCC(Cl)(Cl)Cl)c1cccc(OC)c1,5%
CCCOc1ccc(/C=N/Nc2cccc([N+](=O)[O-])c2)c(O)c1,6%
COCC(=O)C(C(=O)OC)[C@H](CCc1ccccc1)NC(=O)OC (some centres undefined),-12%
O=[N+]([O-])c1cc(S(=O)(=O)N2CCCC2)ccc1NN=C1CCCCC1,-2%
CC(C)(C)NC(=O)[C@@H]1C[C@H]2CCCC[C@@H]2CN1C[C@H](O)[C@H](Cc1ccccc1)NC(=O)[C@@H](CC(N)=O)NC(=O)c1ccc2ccccc2n1,-10%[25.7 µM]
CCCCC1=CC2=C(c3ccco3)C(=O)C(C)(OC(=O)c3cccs3)C(=O)C2=CO1 (centres undefined),-4%
COc1ccccc1NC(=O)C(=O)N1CCCC1,-10%
CCCCCCCCCCCCC/C=C/[C@@H](O)[C@H](CO)NCCCCCCCC,-14%
COc1ccc(OC)c2c1C(=O)C(Cl)=C(Cl)C2=O,28µM*
COc1ccc(C2C3(C#N)C(N)=NC(OC)(OC)C23C#N)cc1 (centres undefined),25µM*
CC(C)[C@@H](CC(=O)N[C@@H]1CCNC[C@H]1C(=O)N[C@H](CC(=O)N[C@@H](CCC(=O)O)CC(=O)O)Cc1ccccc1)NC(=O)C[C@H](CO)NC(=O)[C@@H]1CCCC[C@H]1N,-16%
Cc1ccc(O)c(C(=O)c2cc(C#N)c(=O)n(Cc3ccccc3)c2)c1,0%
CCCn1c(=O)c(C)cn2nc(N)nc12,-12%
SMILES,ERK EGF inh
CC(C)C(=O)NC(=S)Nc1ccccc1N1CCN(C(=O)c2ccccc2)CC1,-4%
CN(C)c1ccc(/C=C2/C(=O)Nc3ccccc32)cc1,-2%
N#C/C(=C\c1ccc(-c2ccccc2[N+](=O)[O-])o1)C(N)=O,-4%[57.5 µM]
COc1ccc(N2CCN(C(=S)NCc3ccc(C)cc3)CC2)cc1,0%
CN1CCN(C2=C(NS(=O)(=O)c3cccs3)C(=O)c3ccccc3C2=O)CC1,-8%[57.5 µM]
O=Cc1sc(=O)n(Cc2cccc(C(=O)O)c2)c1Cl,-4%[57.5 µM]
NS(=O)(=O)c1ccc(NC(=S)N2CCN(c3cccc(Cl)c3)CC2)cc1,-3%
CCCCC[C@H](O)/C=C/C=C\C=C\C=C\[C@@H](O)[C@@H](O)CCCC(=O)O,-2%
COC(=O)c1ccccc1C[C@]1(C(=O)OC)C=C[C@H](C)[C@@H](c2ccccc2)N1C(=O)C(F)(F)F,0%
CCN(CC)S(=O)(=O)c1cccc(NC(=O)c2ccc(Br)cc2)c1,14µM*
CCOc1ccc(-c2csc(/C(C#N)=C\c3ccc(O)c([N+](=O)[O-])c3)n2)cc1,13µM*
Cc1[nH]n(-c2ccccc2)c(=O)c1N=Nc1ccccc1,16µM*
O=C(NC(=S)NN1CCCCC1c1cccnc1)c1ccc(Br)cc1 (centres undefined),14µM*
CCOc1cc(/C=C/c2cc(C(=O)O)c3ccccc3n2)ccc1O,0%
CCCNC(=O)c1noc2c1CCc1ccccc1-2,9%
O=C(Nc1cccc(Cl)c1N1CCCCC1)c1ccc(N2CCOCC2)c([N+](=O)[O-])c1,6%
C/C=C\C[C@@H](C)[C@@H](O)[C@H]1C(=O)N[C@@H](CC)C(=O)N(C)CC(=O)N(C)[C@@H](CC(C)C)C(=O)N[C@@H](C(C)C)C(=O)N(C)[C@@H](CC(C)C)C(=O)N[C@@H](C)C(=O)N[C@H](C)C(=O)N(C)[C@@H](CC(C)C)C(=O)N(C)[C@@H](CC(C)C)C(=O)N(C)[C@@H](C(C)C)C(=O)N1C,-4%
Cc1[nH]c2ccccc2c1N=Nc1ccc(F)cc1,2%
N[C@@H](Cc1cc(-c2ccc(Cl)cc2Cl)cc(CP(=O)(O)O)c1O)C(=O)O,11%
COc1cccc(Cn2c(=O)c(CCc3ccccc3)nc3cnc(OC)nc32)c1,17%
